26 compounds from PubChem BioAssay AID463183 (Sanford-Burnham Center for Chemical Genomics, 2010) can be followed below.

The nature of this experiment: blockers of oleate-driven lipid droplets in liver cells – imaging, AML12 mouse hepatocytes, single concentration, high-content, confirmation (AID 463183).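 On cell count: cells counted after overnight compound exposure.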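 On inhibition: plate controls were DMSO with oleic acid for no effect and 5 µM Triacsin-C for full effect.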 As to conditions: BODIPY lipid droplet imaging, at 5.2 µM, droplets induced with 100 µM oleic acid; cell count: measured here: cell count, cytotoxicity; inhibition: stronger effect = higher value.

The other results are listed elsewhere or left out. The source made the active and inactive calls.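 How the source made its calls: active means inhibition of lipid droplet metric at least 50%, with more than 300 cells in each of four replicates; inconclusive means wells under 300 cells, flagged as toxic or low count; inactive means the rest.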

The term inhibition denotes the relative decrease from the control value, in per cent. Take `COCCCNC(=O)CN1C(=O)CSc2ccc(S(=O)(=O)N3CCOCC3)cc21`: the cell count turned out to be 1530 cells and the inhibition was -1.8% (inactive).
The corresponding values for `CC(C)(C)NC(=O)Cn1cnc2cc([N+](=O)[O-])ccc2c1=O` are 1630 cells and 21.8% (inactive).
The corresponding values for `Cc1ccc(N2C(=O)C(NC(=O)c3c(F)cccc3F)(C(F)(F)F)C3=C2CC(C)(C)CC3=O)cc1` (configuration not stated) are 1590 cells and 87.5% (active).
The corresponding values for `CCOC(=O)C1=C(CC)OC(N)=C(C#N)C1c1ccc(F)cc1F` (configuration not stated) are 1680 cells and 10.3% (inactive).
As to `Cc1cc(C(=O)NC2CCCc3c2cnn3-c2cccc(C)c2C)c(C)o1` (configuration not stated), the cell count stood at 1560 cells and the inhibition is 78.5% (active).
The matching figures for `CCOc1ccc(CCNC(=O)CCc2nnc3ccc(N4CCCC4)nn23)cc1OCC`: 1650 cells and 100% (active).
The matching figures for `COc1ccc(OC)c(-c2csc(-c3cccs3)n2)c1`: 1580 cells and 13.4% (inactive).
The corresponding values for `CCCN(CCC)c1nc2c(C)cccn2c(=O)c1/C=C1/SC(=S)N(Cc2ccco2)C1=O` are 1560 cells and 51.2% (inactive).
In the case of `O=C(CN1CCc2cc3c(cc2C1)OCCCO3)Nc1ccccc1`, the cell count was determined as 1530 cells and the inhibition is 15.8% (inactive).
The corresponding values for `Cn1c(=O)[nH]c(=O)c2c1nc(N1CCN(C(c3ccccc3)c3ccccc3)CC1)n2CCO` are 1570 cells and 78.2% (active).
As for `O=C1Nc2ccc(Br)cc2/C1=N/N=C/C1=C(N2CCOCC2)C(=C\c2ccccc2)/CC1`, the cell count came to 1660 cells and the inhibition is 65.8% (active).
As to `CCCN(CCC)c1ccc(C(O)c2nnc(-c3ccccc3)o2)cc1` (configuration not stated), the cell count came out at 1610 cells and the inhibition was 106% (active).
The corresponding values for `CCOc1ccc(CCNC(=O)Nc2ccccc2)cc1OCC` are 1550 cells and 109% (active).
The corresponding values for `COc1cccc(/C=C(/CC(=O)Nc2ccc(N3CCOCC3)cc2)c2nc3ccccc3s2)c1` are 1580 cells and 94.7% (active).
The matching figures for `CCc1ccc(NC(=O)C(C)OC(=O)/C=C/c2cccc([N+](=O)[O-])c2)cc1` (configuration not stated): 1510 cells and 48% (inactive).
As to `CN(C)c1ccc(Nc2c3c4c(cccc4n(C)c2=O)C(=O)c2ccccc2-3)cc1`, the cell count stood at 1580 cells and the inhibition is 14.8% (inactive).
Take `CCCCN1C(=O)/C(=C/C=C2/C=Cc3ccccc3N2CC)SC1=S`: the cell count was found to be 1580 cells and the inhibition is -4.78% (inactive).
With `COc1ccc(/C=C(\NC(=O)c2ccc(OCC(C)C)cc2)C(=O)OCc2ccco2)cc1`, the cell count amounted to 1460 cells and the inhibition was 91.6% (active).
The matching figures for `COc1cc(/C=N/NC(=O)Nc2ccccc2)ccc1OCCOc1ccccc1C`: 1640 cells and -21.6% (inactive).
For the compound `CCCc1ccc(-c2csc(NC(=O)Cc3cccs3)n2)cc1`, the cell count worked out at 1560 cells and the inhibition was 104% (active).
The matching figures for `COc1ccc(Cl)cc1NC(=O)CN(C)C(=O)CCCc1c[nH]c2ccccc12`: 1450 cells and 85% (active).
The matching figures for `O=[N+]([O-])c1ccccc1N/N=C1\CCc2ccccc21`: 1520 cells and 31.2% (inactive).
The corresponding values for `Cc1cc(NC(=O)CSc2nc(C(C)C)nc3sc4c(c23)CCC(C)C4)no1` (configuration not stated) are 1700 cells and 105% (active).
Turning to `CC(NC(=O)c1cccc2ccccc12)c1ccc2c(c1)CCCC2` (configuration not stated), the cell count turned out to be 1640 cells and the inhibition was 98.5% (active).
Turning to `Cc1c(C(=O)NCc2ccccc2)cnn1-c1ccccc1`, the cell count is 1670 cells and the inhibition was 26.9% (inactive).
The matching figures for `COc1ccc(C(C(=O)NC(C)(C)C)N(Cc2ccc(F)cc2)C(=O)CCC(=O)Nc2cc(C)on2)cc1` (configuration not stated): 1630 cells and 108% (active).
